Measurements reported in PubChem BioAssay (EPA / NIEHS).
The source made the active and inactive calls. Rule for the calls: active = hit-call score of the fitted dose curve at least 0.9, where 1 is the maximum; inactive = score below 0.9.

Molecular target: Transcriptional activator Myb (Homo sapiens) (UniProt P10242)
Assay: ATG_Myb_CIS: Attagene CIS-FACTORIAL HepG2 Assay for human Myeloblastosis (Myb) Proto-Oncogene Transcription Factor (AID 2282986)
Conditions: HepG2 Attagene CIS-FACTORIAL Myb reporter transcription; actives raise or lower the signal
Experimental: ATG_CIS is a cell-based, multiplexed-readout assay that uses HepG2, a human liver cell line, with measurements taken at 24 hours after chemical dosing in a 24-well plate.ATG_Myb_CIS is one of 52 assay component(s) measured or calculated from the ATG_CIS assay. It is designed to make measurements of mRNA induction, a form of inducible reporter, as detected with fluorescence intensity signals by Reverse transcription polymerase chain reaction (RT-PCR) and Capillary electrophoresis technology.Data from the assay component ATG_Myb_CIS was analyzed into 1 assay endpoint. This assay endpoint, ATG_Myb_CIS, was analyzed with bidirectional fitting relative to DMSO as the negative control and baseline of activity. Using a type of inducible reporter, measures of mRNA for gain or loss-of-signal activity can be used to understand the reporter gene at the transcription factor-level as they relate to the gene MYB. Furthermore, this assay endpoint can be referred to as a primary readout, because this assay has produced multiple assay endpoints where this one serves a reporter gene function. To generalize the intended target to other relatable targets, this assay endpoint is annotated to the dna binding intended target family, where the subfamily is MYB proteins.
Human liver HepG2 cells are transiently transfected with multiple reporter transcription units (MRTUs) in 6-well plates using FuGene 6 reagent (Roche; 3 ml FuGene/1 mg DNA). The MRTU constructs are regulated by a cis-regulating element (promoter). […] A major difference between the CIS and TRANS system is that in CIS activities of endogenous TFs are measured, whereas the TRANS assay evaluates changes in activities of exogenous, chimeric NR-Gal4 proteins. […] At the end of 24 hour incubation, total RNA was isolated using TriZol reagent (Invitrogen). The isolated RNA is then reverse-transcribed using oligo(dT) primer and Mo-MLV reverse transcriptase (Invitrogen) with DNAse I (Ambion) treatment for 30 min. The one-tenth of the produced cDNA was amplified by PCR using Taq DNA polymerase (Invitrogen) and two reporter sequence-specific primers. The PCR products were fluorescently labeled by primer extension with 6-arboxyfluorescein (6-FAM) 5'-labeled reporter sequence-specific primer (2 min at 95 C, 20 s at 68 C and 10 min at 72 C) and these products were digested with 5U of HpaI (New England Biolabs) for 2h at 37 C. The fragments were purified using Qiaquick PCR columns (Qiagen), analyzed on an ABI 3130xL genetic analyzer (Applied Biosystems) with peak positions identified by using a set of X-rhodamine (ROX)-labeled MapMarker1000 molecular weight standards (BioVentures). The raw capillary electrophoresis data was processed using Attagraph software (Attagene).

Sequence of Transcriptional activator Myb (Homo sapiens) (P10242 whole entry, looked up): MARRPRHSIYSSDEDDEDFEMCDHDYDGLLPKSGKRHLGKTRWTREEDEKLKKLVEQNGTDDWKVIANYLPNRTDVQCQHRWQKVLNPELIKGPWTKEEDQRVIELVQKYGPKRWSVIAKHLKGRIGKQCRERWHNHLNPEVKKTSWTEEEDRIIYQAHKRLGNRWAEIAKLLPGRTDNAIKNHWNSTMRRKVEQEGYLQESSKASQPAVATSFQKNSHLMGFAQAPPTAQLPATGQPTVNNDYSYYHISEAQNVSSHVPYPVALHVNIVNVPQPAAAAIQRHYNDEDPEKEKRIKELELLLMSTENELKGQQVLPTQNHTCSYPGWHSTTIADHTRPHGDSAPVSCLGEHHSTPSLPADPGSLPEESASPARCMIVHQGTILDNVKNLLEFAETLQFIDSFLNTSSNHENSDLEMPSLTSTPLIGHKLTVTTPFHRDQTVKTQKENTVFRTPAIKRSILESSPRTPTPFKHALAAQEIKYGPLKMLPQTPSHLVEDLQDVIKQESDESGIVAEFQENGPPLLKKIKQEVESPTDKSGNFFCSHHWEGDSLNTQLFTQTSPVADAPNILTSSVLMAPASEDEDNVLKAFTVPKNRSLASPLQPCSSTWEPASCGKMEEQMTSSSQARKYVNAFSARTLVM

| Compound | outcome | AC50 |
| --- | --- | --- |
| COc1cc(OC)c(OC)cc1C=O | inactive | – |
| CC(C)(Cl)Cl | inactive | – |
| CC(C)CCCCCCCOC(=O)c1ccccc1C(=O)OCCCCCCCC(C)C | inactive | – |
| C[C@]12CC[C@H](O)C[C@H]1CC[C@@H]1[C@@H]2C[C@@H](O)[C@]2(C)[C@@H](C3=CC(=O)OC3)CC[C@]12O | – | 5.88 µM (active) |
| Cc1ccc(OP(=O)(Oc2ccc(C)cc2)Oc2ccc(C)cc2)cc1 (tested in a mixture with another compound) | inactive | – |
| Nc1ccc([N+](=O)[O-])cc1N | inactive | – |
| CCC(C)c1cc([N+](=O)[O-])cc([N+](=O)[O-])c1OC(=O)C=C(C)C (stereo not given) | inactive | – |
| CC(=O)C=Cc1ccccc1 | – | 128 µM (active) |
| Cc1ccc(C)c2ccccc12 | inactive | – |
| C=CC(=O)OCCO | inactive | – |
| O=C=Nc1ccccc1 | inactive | – |
| C[N+](C)=CCl | inactive | – |
| CC(C)C#N | inactive | – |
| Nc1ccccc1 | inactive | – |
| CCCCCCCCCCCC#N | inactive | – |
| CC(O)CN(CC(C)O)CC(C)O (stereo not given) | inactive | – |
| N#CC(c1ccccc1)c1ccccc1 | inactive | – |
| CCC(C)(C)O | inactive | – |
| Nc1c(Cl)c(Cl)c(Cl)c(Cl)c1Cl | inactive | – |
| CCNCC | inactive | – |

| Compound | outcome | AC50 |
| --- | --- | --- |
| O=C(CCN1CC1)OCC(CO)(COC(=O)CCN1CC1)COC(=O)CCN1CC1 | inactive | – |
| O=c1c2ccccc2c(=O)c2c1cc(Cl)c1[nH]c3c([nH]c12)c(Cl)cc1c(=O)c2ccccc2c(=O)c13 | inactive | – |
| c1ccc(P(c2ccccc2)c2ccccc2)cc1 | inactive | – |
| ClCCCCCCCl | inactive | – |
| CCc1cccc(C)c1N(C(=O)CCl)[C@@H](C)COC | inactive | – |
| O=C(O)COc1ccccc1 | inactive | – |
| COc1ccc(CO)cc1 | inactive | – |
| C=C(Cl)Cl | inactive | – |
| CC(C)COP(=O)(OCC(C)C)OCC(C)C | inactive | – |
| ClCC(Cl)Cl | inactive | – |
| O=[N+]([O-])c1cc(C(F)(F)F)c(Cl)c([N+](=O)[O-])c1Cl | inactive | – |
| CCCCOC(=O)CCC(=O)OCCCC | inactive | – |
| CCC1CCC(=O)O1 (stereo not given) | inactive | – |
| Cc1ccc(N(SC(F)(Cl)Cl)S(=O)(=O)N(C)C)cc1 | inactive | – |
| CCCC=NO | inactive | – |
| O=P(O)(Oc1ccccc1)Oc1ccccc1 | inactive | – |
| O=C(NCNC(=O)NC1C(=O)NC(=O)N1CO)NC1C(=O)NC(=O)N1CO (stereo not given) | inactive | – |
| Cc1ccccc1CCl | inactive | – |
| Cc1ncc(C[n+]2csc(CCO)c2C)c(N)n1 | inactive | – |
| O=P1(NCCCl)OCCCN1CCCl (stereo not given) | inactive | – |
